PubChem BioAssay (NCATS)
Records with an inconclusive call do not appear. Calls of active or inactive are those of the source. The call rests on the fitted dose curve; in most records, active means well fitted cell-killing curve with a large enough effect; inconclusive means small, poorly fitted or top-dose-only effect, or effect the other way; inactive means no such curve, though single readings can be large or run the other way.

Experiments:
[1] = Quantitative High-Throughput drug screen in 47 multiple myeloma cell lines against the NCATS MIPE library collection: OCIMY1_PLB cell viability assay (AID 1918979); further: nearly all actives have a fitted effect of over 35% in size;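 on viability: 100% = DMSO-only wells and 0% = cell-free media-only wells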
In short: (§1)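 500 cells/well; MIPE 4.0 drugs pin-transferred; 48 h, 37C, 5% CO2. CellTiter-Glo, 5 min RT, luminescence. Controls: DMSO 100%, media 0%.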

[2] = Quantitative High-Throughput drug screen in 47 multiple myeloma cell lines against the NCATS MIPE library collection: MM1S_ATCC cell viability assay (AID 1918980); further: nearly all actives have a fitted effect of over 45% in size
In short: as §1

[3] = Quantitative High-Throughput drug screen in 47 multiple myeloma cell lines against the NCATS MIPE library collection: MM1R_ATCC cell viability assay (AID 1918981); further: nearly all actives have a fitted effect of over 35% in size
In short: as §1

[4] = Quantitative High-Throughput drug screen in 47 multiple myeloma cell lines against the NCATS MIPE library collection: KMS28PE_JCRB cell viability assay (AID 1918983); further: nearly all actives have a fitted effect of over 35% in size
In short: as §1

[5] = Quantitative High-Throughput drug screen in 47 multiple myeloma cell lines against the NCATS MIPE library collection: L363_DSMZ cell viability assay (AID 1918984); further: nearly all actives have a fitted effect of over 40% in size
In short: as §1

[6] = Quantitative High-Throughput drug screen in 47 multiple myeloma cell lines against the NCATS MIPE library collection: KMS34_JCRB cell viability assay (AID 1918985); further: nearly all actives have a fitted effect of over 40% in size
In short: as §1

[7] = Quantitative High-Throughput drug screen in 47 multiple myeloma cell lines against the NCATS MIPE library collection: OCIMY5_PLB cell viability assay (AID 1918988); further: nearly all actives have a fitted effect of over 65% in size
In short: as §1

[8] = Quantitative High-Throughput drug screen in 47 multiple myeloma cell lines against the NCATS MIPE library collection: OPM1_PLB cell viability assay (AID 1918989); further: nearly all actives have a fitted effect of over 40% in size
In short: as §1

[9] = Quantitative High-Throughput drug screen in 47 multiple myeloma cell lines against the NCATS MIPE library collection: SKMM1_PLB cell viability assay (AID 1919863); details: SKMM1 myeloma viability, CellTiter-Glo ATP, 48 h; viability: stronger effect = lower value; further: nearly all actives have a fitted effect of over 35% in size
In short: as §1

[10] = Quantitative High-Throughput drug screen in 47 multiple myeloma cell lines against the NCATS MIPE library collection: U266_ATCC cell viability assay (AID 1919864); further: nearly all actives have a fitted effect of over 35% in size;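 on viability (% of DMSO control): 0% = media-only wells without cells and 100% = DMSO-only wells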
In short: as §1

[11] = Quantitative High-Throughput drug screen in 47 multiple myeloma cell lines against the NCATS MIPE library collection: XG6_PLB cell viability assay (AID 1919865); further: nearly all actives have a fitted effect of over 40% in size
In short: as §1

[12] = Quantitative High-Throughput drug screen in 47 multiple myeloma cell lines against the NCATS MIPE library collection: XG1_PLB cell viability assay (AID 1919866); further: nearly all actives have a fitted effect of over 35% in size
In short: as §1

[13] = Quantitative High-Throughput drug screen in 47 multiple myeloma cell lines against the NCATS MIPE library collection: VP6_DJ cell viability assay (AID 1919867); further: nearly all actives have a fitted effect of over 40% in size;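 on viability (% of DMSO): 100% = DMSO-only wells and 0% = wells with media alone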
In short: as §1

[14] = Quantitative High-Throughput drug screen in 47 multiple myeloma cell lines against the NCATS MIPE library collection: UTMC2_PLB cell viability assay (AID 1919868); details: CellTiter-Glo ATP luminescence, 48 h; viability (% of DMSO control): at 45.8 µM (top of the series); further: nearly all actives have a fitted effect of over 55% in size;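 on viability (% of DMSO control): 100% = DMSO-only wells and 0% = media-only wells without cells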
In short: as §1

[15] = Quantitative High-Throughput drug screen in 47 multiple myeloma cell lines against the NCATS MIPE library collection: PE2_PLB cell viability assay (AID 1919869); further: nearly all actives have a fitted effect of over 35% in size
In short: as §1

[16] = Quantitative High-Throughput drug screen in 47 multiple myeloma cell lines against the NCATS MIPE library collection: PCM6_Riken cell viability assay (AID 1919870); further: nearly all actives have a fitted effect of over 30% in size
In short: as §1

[17] = Quantitative High-Throughput drug screen in 47 multiple myeloma cell lines against the NCATS MIPE library collection: RPMI8226_ATCC cell viability assay (AID 1919871); further: nearly all actives have a fitted effect of over 30% in size
In short: as §1

[18] = Quantitative High-Throughput drug screen in 47 multiple myeloma cell lines against the NCATS MIPE library collection: OPM2_DSMZ cell viability assay (AID 1919872); further: nearly all actives have a fitted effect of over 30% in size
In short: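 Primary qHTS used for cherry-picking: cells at 500/well, library compounds for 48 h (37C, 5% CO2), luminescent ATP assay.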

[19] = Quantitative High-Throughput drug screen in 47 multiple myeloma cell lines against the NCATS MIPE library collection: LP1_DSMZ cell viability assay (AID 1918982); further: nearly all actives have a fitted effect of over 35% in size
In short: as §1

[20] = Quantitative High-Throughput drug screen in 47 multiple myeloma cell lines against the NCATS MIPE library collection: OCIMY7_PLB cell viability assay (AID 1918987); details: OCI-MY7 myeloma viability, CellTiter-Glo ATP, 48 h; viability (% of DMSO): at 45.8 µM (top of the series); further: nearly all actives have a fitted effect of over 65% in size
In short: as §1
Potency means the concentration at half of the fitted maximal effect.

O=C(CCCCCCC(=O)Nc1cccnc1)NO
active: Potency [1] 14800 nM | Potency [2] 3320 nM | Potency [3] 2640 nM | Potency [4] 4180 nM | Potency [5] 5900 nM | Potency [6] 3720 nM | Potency [7] 3320 nM | Potency [8] 4180 nM | Potency [9] 5900 nM | Potency [10] 4690 nM | Potency [11] 11800 nM | Potency [12] 3720 nM | Potency [13] 1480 nM | Potency [14] 935 nM | Potency [15] 7430 nM | Potency [16] 7430 nM | Potency [17] 16600 nM | Potency [18] 8330 nM

CC(=O)C1=C(O)C=C2Oc3c(C(C)=O)c(O)c(C)c(O)c3C2(C)C1=O (centres undefined)
active: Potency [7] 1.2 nM
inactive: Potency [1] | Potency [2] | Potency [3] | Potency [4] | Potency [6] | Potency [12] | Potency [13] | Potency [14] | Potency [15] | Potency [16] | Potency [17]

CC(=O)NCC(=O)N1[C@H]2CC[C@H]1c1cc(Nc3ncc(C(F)(F)F)c(NC4CCC4)n3)ccc12
active: Potency [1] 14800 nM | Potency [2] 3320 nM | Potency [19] 7430 nM | Potency [4] 4180 nM | Potency [5] 935 nM | Potency [6] 833 nM | Potency [20] 93.5 nM | Potency [7] 1180 nM | Potency [8] 590 nM | Potency [9] 20900 nM | Potency [10] 5900 nM | Potency [11] 1180 nM | Potency [12] 332 nM | Potency [13] 833 nM | Potency [14] 118 nM | Potency [15] 1660 nM | Potency [16] 1870 nM | Potency [17] 5900 nM | Potency [18] 1480 nM

Nc1cccc2c1C(=O)N(C1CCC(=O)NC1=O)C2=O (centres undefined)
inactive: Potency [1] | Potency [19] | Potency [5] | Potency [10] | Potency [11] | Potency [15] | Potency [16]
active: Potency [2] 526 nM | Potency [4] 83.3 nM | Potency [18] 1.2 nM

NC(=O)N1CCC(CC(=O)N2CCC([C@H]3c4ncc(Br)cc4CCc4cc(Cl)cc(Br)c43)CC2)CC1
active: Potency [1] 20900 nM | Potency [2] 16600 nM | Potency [3] 20900 nM | Potency [4] 18700 nM | Potency [5] 4180 nM | Potency [6] 20900 nM | Potency [20] 743 nM | Potency [8] 23500 nM | Potency [9] 18700 nM | Potency [10] 18700 nM | Potency [11] 16600 nM | Potency [12] 5260 nM | Potency [13] 13200 nM | Potency [15] 14800 nM | Potency [16] 20900 nM | Potency [17] 16600 nM

COC(=O)[C@H](CCCN=C(N)N)NS(=O)(=O)c1ccc(C)cc1
inactive: Potency [1] | Potency [2] | Potency [3] | Potency [4] | Potency [5] | Potency [6] | Potency [7] | Potency [8] | Potency [15] | Potency [16] | Potency [18]

CC(C)c1cc(C(C)C)c(CC(=O)NS(=O)(=O)Oc2c(C(C)C)cccc2C(C)C)c(C(C)C)c1
inactive: Potency [2] | Potency [10]
active: Potency [1] 20900 nM | Potency [19] 20900 nM | Potency [4] 23500 nM | Potency [6] 18700 nM | Potency [7] 33200 nM | Potency [8] 9350 nM | Potency [9] 26400 nM | Potency [14] 10500 nM | Potency [15] 5900 nM | Potency [18] 23500 nM

OCc1ccccc1O[C@@H]1O[C@H](CO)[C@H](O)[C@H](O)[C@H]1O
active: Potency [2] 20900 nM | Potency [20] 26400 nM
inactive: Potency [1] | Potency [3] | Potency [4] | Potency [5] | Potency [8] | viability [9] 130% | Potency [10] | Potency [13] | Potency [14] | Potency [15] | Potency [16] | Potency [17] | Potency [18]

O=C1NC(=O)C(=Cc2ccc3nccc(-c4ccncc4)c3c2)S1
active: Potency [1] 235 nM | Potency [2] 118 nM | Potency [3] 105 nM | Potency [4] 372 nM | Potency [5] 46.9 nM | Potency [6] 296 nM | Potency [20] 66.2 nM | Potency [8] 74.3 nM | Potency [9] 590 nM | Potency [10] 418 nM | Potency [11] 83.3 nM | Potency [12] 33.2 nM | Potency [14] 37.2 nM | Potency [15] 46.9 nM | Potency [16] 166 nM | Potency [17] 235 nM

CS[C@H]1SC[C@@H]2C(=O)N(C)[C@H](C(C)C)C(=O)OC[C@H](NC(=O)c3cnc4ccccc4n3)C(=O)N[C@H](C)C(=O)N(C)[C@@H]1C(=O)N(C)[C@H](C(C)C)C(=O)OC[C@H](NC(=O)c1cnc3ccccc3n1)C(=O)N[C@H](C)C(=O)N2C
active: Potency [1] 20.9 nM | Potency [2] 3 nM | Potency [19] 6.6 nM | Potency [4] 3 nM | Potency [6] 4.7 nM | Potency [20] 41.8 nM | Potency [7] 2.1 nM | Potency [10] 6.6 nM | Potency [11] 1 nM | Potency [12] 7.4 nM | Potency [13] 1 nM | Potency [14] 1 nM | Potency [15] 1 nM | Potency [16] 1 nM | Potency [17] 10.5 nM | Potency [18] 8.3 nM

C#CCC(Cc1cnc2nc(N)nc(N)c2n1)c1ccc(C(=O)N[C@@H](CCC(=O)O)C(=O)O)cc1 (some centres undefined)
inactive: Potency [1] | Potency [4] | viability [9] 117% | Potency [17]
active: Potency [2] 18.7 nM | Potency [19] 41.8 nM | Potency [6] 209 nM | Potency [8] 166 nM | Potency [10] 372 nM | Potency [11] 41.8 nM | Potency [12] 59 nM | Potency [14] 372 nM | Potency [15] 418 nM | Potency [18] 33.2 nM
